About 79,000 compounds went through this panel and 15% of them were active in at least one assay; those are over-represented in the sample as a whole. Unmarked numbers belong to inactive results. Activity calls are given as the source filed them. Rule as the data show it: active = growth inhibition above about 70%; inactive = the rest.
Assays:
[1] = NCI Yeast Anticancer Drug Screen. Data for the rad50 strain (AID 155);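 also: 0% = growth of vehicle-only cultures of the same strain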; details: S. cerevisiae rad50 strain growth inhibition, hits give high values
How it was run: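 Vehicle-treated cultures provide the reference for the growth inhibition reported for compound-exposed, repair-deficient yeast.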

[2] = NCI Yeast Anticancer Drug Screen. Data for the mec2-1 strain (AID 157); details: S. cerevisiae mec2-1 strain, hits give high values
How it was run: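 Compounds were applied to mec2-1 yeast cells. Their growth was then compared with that of vehicle-treated cultures to give growth inhibition.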

[3] = NCI Yeast Anticancer Drug Screen. Data for the sgs1 mgt1 strain (AID 161);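 also: 0% = growth of cultures given vehicle only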; details: S. cerevisiae sgs1 mgt1 strain, hits give high values
How it was run: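 Compounds are added to genetically altered yeast, and growth is compared with cultures given vehicle alone to give percent inhibition.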

[4] = NCI Yeast Anticancer Drug Screen. Data for the cln2 rad14 strain (AID 165);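 also: 0% = growth equal to vehicle treated cultures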; details: S. cerevisiae cln2 rad14 strain, hits give high values
How it was run: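 Strain: cln2 rad14 yeast, altered in cell cycle control and DNA damage repair. Read-out: growth inhibition vs vehicle.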

[5] = NCI Yeast Anticancer Drug Screen. Data for the bub3 strain (AID 167); details: S. cerevisiae bub3 mutant strain, hits give high values
How it was run: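 Mutant yeast screening strain plus compound; vehicle-treated cultures serve as the 0% inhibition reference.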

[6] = NCI Yeast Anticancer Drug Screen. Data for the mlh1 rad18 strain (AID 175); details: S. cerevisiae mlh1 rad18 strain growth inhibition, hits give high values
How it was run: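 A repair-deficient yeast strain is exposed to test compound, and growth is scored relative to vehicle-treated controls.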

[7] = at 5.0 µM (retest, dose inferred, filed as 0.5)
[8] = at 50.0 µM (retest, dose inferred, filed as 5.0)

| SMILES | growth inhibition [1, 7] | growth inhibition [1, 8] | growth inhibition ([1]; at 50.0 µM) | growth inhibition [2, 7] | growth inhibition [2, 8] | growth inhibition ([2]; at 50.0 µM) | growth inhibition [3, 7] | growth inhibition [3, 8] | growth inhibition ([3]; at 50.0 µM) | growth inhibition [4, 7] | growth inhibition [4, 8] | growth inhibition ([4]; at 50.0 µM) | growth inhibition [5, 7] | growth inhibition [5, 8] | growth inhibition ([5]; at 50.0 µM) | growth inhibition [6, 7] | growth inhibition [6, 8] | growth inhibition ([6]; at 50.0 µM) |
| --- | --- | --- | --- | --- | --- | --- | --- | --- | --- | --- | --- | --- | --- | --- | --- | --- | --- | --- |
| Cc1cc(O)c(C)c(C)c1N=Nc1ccccc1 | -157% | -58% | 56.4% | -52% | -51% | 6.3% | -68% | -38% | 58.5% | -63% | -81% | 16.8% | -70% | -47% | 63.8% | -124% | -119% | 87.5% (active) |
| Oc1ccc(CC2CCC(O)CC2)cc1 (stereo unspecified) | -169% | -33% | 50.5% | -61% | -33% | 28.6% | -66% | -54% | 22.6% | -59% | -43% | 45% | -76% | -24% | 46.6% | -121% | -78% | 24.2% |
| CC(C)[C@@H]1CC[C@@H](C)C[C@H]1OC(=O)NN | -8% | 72% (active) | 89.5% (active) | -30% | 53% | 90.3% (active) | -8% | 70% (active) | 91.2% (active) | 1% | -2% | 59.6% | 6% | 84% (active) | 80.5% (active) | -6% | 68% | 95.3% (active) |
| COc1cc(C2c3cc4c(cc3[C@@H](OCCN)[C@H]3COC(=O)C23)OCO4)cc(OC)c1O (stereo partly specified) | 47% | 93% (active) | 52.2% | 11% | 55% | 77.2% (active) | 29% | 63% | 69.5% | 29% | 28% | 49.6% | 24% | 44% | 49.5% | 19% | 68% | 80.7% (active) |
| CCCCCCCCCCCCCCCCCC[N+]1(CC)CCCCC1 | 99% (active) | 99% (active) | 90.3% (active) | 99% (active) | 99% (active) | 91.2% (active) | 99% (active) | 99% (active) | 91.5% (active) | 99% (active) | 99% (active) | 90.2% (active) | 99% (active) | 99% (active) | 90.4% (active) | 99% (active) | 99% (active) | 89.2% (active) |
| CCN(CC)CCNc1ccc(C)c2sc3ccc(OC)cc3c(=O)c12 | 32% | 94% (active) | 90.7% (active) | 22% | 97% (active) | 89.2% (active) | 23% | 98% (active) | 17.2% | 16% | 87% (active) | 30.9% | 31% | 99% (active) | 1% | 32% | 98% (active) | 93% (active) |
| COC1OC(CBr)C(OC(c2ccccc2)(c2ccccc2)c2ccccc2)C(OC(c2ccccc2)(c2ccccc2)c2ccccc2)C1OC(c1ccccc1)(c1ccccc1)c1ccccc1 (stereo unspecified) | -11% | 11% | 98.8% (active) | -12% | -27% | 98.7% (active) | -11% | -9% | 98.5% (active) | -8% | 33% | 96.5% (active) | -2% | 25% | 97.7% (active) | -5% | 32% | 98% (active) |
| CCC[CH2][Sn]([CH2]CCC)([O]C(=O)c1cc(OC)c(OC)cc1OC)[O][Sn]([CH2]CCC)([CH2]CCC)[O]C(=O)c1cc(OC)c(OC)cc1OC | 94% (active) | 97% (active) | 88.5% (active) | 96% (active) | 98% (active) | 91% (active) | 96% (active) | 99% (active) | 91.5% (active) | 92% (active) | 98% (active) | 90.2% (active) | 97% (active) | 98% (active) | 90.5% (active) | 96% (active) | 97% (active) | 89% (active) |
| CC(C)(CC(=O)NNc1ccccc1)C(=O)O | 7% | 72% (active) | 57.6% | 4% | 61% | 20.2% | 14% | 60% | 72% (active) | 19% | 82% (active) | 79.2% (active) | 22% | 94% (active) | 89.5% (active) | 32% | 95% (active) | 85.8% (active) |
| O=S(=O)(CCNCCCCC1CCCCC1)SCCNCCCCC1CCCCC1 | 48% | 99% (active) | 68.3% | 3% | 99% (active) | 49.1% | 70% (active) | 99% (active) | 55.1% | 10% | 99% (active) | 56.5% | 16% | 99% (active) | 98.8% (active) | 38% | 99% (active) | 47% |
| CCCCCCNC(=S)N/N=C(\C)c1ccccn1 | 72% (active) | 99% (active) | 76.3% (active) | 86% (active) | 99% (active) | 85.7% (active) | 63% | 99% (active) | 90% (active) | 90% (active) | 95% (active) | 90.3% (active) | 98% (active) | 99% (active) | 90.5% (active) | 97% (active) | 93% (active) | 91.2% (active) |
| O=C(/C(=N/O)[n+]1ccccc1)c1ccccc1 | -4% | 69% | 73.2% (active) | -3% | 60% | 26.8% | -9% | 33% | 41.7% | -6% | -7% | -10.8% | -1% | 94% (active) | 41.8% | 4% | 53% | 78.5% (active) |
